Composite z-score and z-score data for five compounds are collected here from PubChem BioAssay.

Active and inactive are the calls of the source.

The nature of test [1]: small molecules captured by biotinylated probe aFSTL3 – biochemical, small-molecule microarray, fluorescence 635/667, stem cell growth factor project, primary screen (AID 1064).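 Also: measures binding of the biotinylated anti-FSTL3 antibody to printed compounds.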 The conditions noted are these: higher = more signal.
Test [2] is described as follows: binders from COS7 lysate, DM2A8 probe, primary screen, torsin A project, cell lysate, small-molecule microarray, fluorescence 635/667 (AID 1065). The following applies: higher = more signal, COS7 lysate expressing mutant human TOR1A.
Test [3] can be described thus: small molecules captured by biotinylated probe aFGF2 – biochemical, small-molecule microarray, fluorescence 635/667, stem cell growth factor project, primary screen (AID 1067).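 Also: measures binding of biotinylated aFGF2 protein to printed compounds on slides; z-score merges feature fluorescence and signal-to-noise across triplicate slides.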 The following applies: higher = more signal.
Test [4] can be described thus: small molecules captured by biotinylated probe aFGF10 – biochemical, small-molecule microarray, fluorescence 635/667, stem cell growth factor project, primary screen (AID 1071).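 Also: score merges 667 nm spot intensity and signal to noise from triplicate slides.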 The following applies: higher = more signal.
The target in test [5] is Neurogenic locus notch homolog protein 2 (Homo sapiens) (UniProt Q04721). As to the kind of experiment: small molecules binding Notch2 protein – biochemical, small-molecule microarray, 635 nm fluorescence, stem cell growth factors, primary screen (AID 1073). The conditions noted are these: higher = more signal.
The target of test [6] is Pro-neuregulin-1, membrane-bound isoform (Homo sapiens) (UniProt Q02297). Description: small molecules binding neuregulin-1 protein – biochemical, small-molecule microarray, fluorescence 635/667, psychiatric disease protein project, primary screen (AID 1075).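 Also: score combines 667 nm spot fluorescence with signal to noise.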 The following applies: NRG1 binding, 635 nm fluorescence, higher = more signal.
Test [7] relates to Neuregulin-1 EGF-like domain. Description: small molecules binding NRG1 EGF domain – biochemical, small-molecule microarray, 635 nm fluorescence, primary screen (AID 1081).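 Also: binding of the protein to compounds printed on small-molecule microarray slides.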 The following applies: higher = more signal.
Test [8] can be described thus: FRG1 expression reporter modulators in myotubes – cell-based, C2C12 myotubes, firefly/Renilla luciferase, luminescence, FRG1 inhibition for FSHD, primary screen (AID 1084). The conditions noted are these: FRG1 promoter luciferase, higher = more signal, called active from +8 up or from −8 down.
Test [9] can be described thus: small molecules captured by biotinylated probe aFST – biochemical, small-molecule microarray, fluorescence 635/667, stem cell growth factor project, primary screen (AID 1086).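 Also: score merges 667 nm fluorescence with signal-to-noise of each printed compound spot.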 The following applies: higher = more signal.
Test [10] is described as follows: binders of probe aHhip on microarray, primary screen, stem cell growth factor project, biochemical, small-molecule microarray, fluorescence 635/667 (AID 1087).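 Also: score merges spot fluorescence at 667nm with spot signal to noise ratio.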 The following applies: higher = more signal.
Test [11] deals with PRMT1 (protein arginine N-methyltransferase 1). As to the kind of experiment: small molecules binding arginine methyltransferase PRMT1 – biochemical, small-molecule microarray, 635 nm fluorescence, primary screen (AID 1088).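 Also: binding of Prmt1 protein to compounds spotted on small-molecule microarray slides.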 The following applies: higher = more signal.
Test [12] is described as follows: growth effects on S. cerevisiae YJM789 – YJM789 clinical isolate, OD600, 24 h, basal, primary screen (AID 1089).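 Also: growth of clinical yeast isolate S. cerevisiae YJM 789 seeded 1000 cells per well; test concentration not given here.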 The conditions noted are these: higher = more signal, called active from +8 up or from −8 down.
Test [13] can be described thus: S. pombe growth modifiers, basal conditions – strain 972, OD600, 24 h, no modulator, primary screen (AID 1090).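 Also: basal condition with compound alone and no growth modifier present; test concentration not given here.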 The following applies: S. pombe 972 growth, higher = more signal, called active from +8 up or from −8 down.
The nature of test [14]: budding yeast growth modifiers under rapamycin – strain BY4716, OD600, 96 h, primary screen (AID 1091). Also: test concentration not given here. The following applies: S. cerevisiae BY4716 + rapamycin, higher = more signal, called active from +8 up or from −8 down.
Test [15] has as its target Torsin-1A-interacting protein 2 (Homo sapiens) (UniProt Q8NFQ8). As to the kind of experiment: small molecules binding lysate-expressed LULL1 – cell lysate, human LULL1 lysate, 635/667 nm fluorescence, primary screen (AID 1092).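 Also: score merges per-feature 667 nm fluorescence with signal-to-noise.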 The following applies: small-molecule microarray, hLULL1 lysate binding, 635 nm fluorescence; higher = more signal.
Test [16] is described as follows: optical density change of DRC41 E. coli – strain DRC41, OD650, 24 h, E. coli filamentation project, primary screen (AID 1093).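 Also: MC1000 strain lacking acrAB efflux and sulA so SOS filamentation is blocked; test concentration not given here.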 The following applies: E. coli DRC41 growth, higher = more signal, called active from +8 up or from −8 down.
Test [17] is described as follows: probe aLefty2 binding to arrayed compounds – biochemical, biotinylated probe, 635/667 nm fluorescence, primary screen (AID 1094).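 Also: score merges spot fluorescence near 667 nm with spot signal-to-noise ratio.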 The following applies: small-molecule microarray, higher = more signal.
Test [18] deals with Noggin (protein binding on small-molecule microarray). Description: small molecules binding Noggin protein – biochemical, 635/667 nm fluorescence, primary screen (AID 1095).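 Also: score merges 667 nm feature fluorescence with signal to noise over triplicate slides.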 The following applies: 635 nm fluorescence, higher = more signal.
Test [19] concerns the target Neurogenic locus notch homolog protein 3 (Homo sapiens) (UniProt Q9UM47). As to the kind of experiment: small molecules binding NOTCH3 protein – biochemical, 635/667 nm fluorescence, primary screen (AID 1096). The conditions noted are these: small-molecule microarray, 635 nm fluorescence, higher = more signal.
A short description of test [20]: probe aEGFR binding to arrayed compounds – biochemical, biotinylated probe, 635/667 nm fluorescence, primary screen (AID 1097).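 Also: probe is a biotinylated anti-EGFR antibody binding compounds printed on slides; score combines fluorescence near 667 nm and signal to noise of each spot.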 The conditions noted are these: small-molecule microarray, higher = more signal.

Neurogenic locus notch homolog protein 3 (Homo sapiens), sequence (Q9UM47 whole entry, looked up): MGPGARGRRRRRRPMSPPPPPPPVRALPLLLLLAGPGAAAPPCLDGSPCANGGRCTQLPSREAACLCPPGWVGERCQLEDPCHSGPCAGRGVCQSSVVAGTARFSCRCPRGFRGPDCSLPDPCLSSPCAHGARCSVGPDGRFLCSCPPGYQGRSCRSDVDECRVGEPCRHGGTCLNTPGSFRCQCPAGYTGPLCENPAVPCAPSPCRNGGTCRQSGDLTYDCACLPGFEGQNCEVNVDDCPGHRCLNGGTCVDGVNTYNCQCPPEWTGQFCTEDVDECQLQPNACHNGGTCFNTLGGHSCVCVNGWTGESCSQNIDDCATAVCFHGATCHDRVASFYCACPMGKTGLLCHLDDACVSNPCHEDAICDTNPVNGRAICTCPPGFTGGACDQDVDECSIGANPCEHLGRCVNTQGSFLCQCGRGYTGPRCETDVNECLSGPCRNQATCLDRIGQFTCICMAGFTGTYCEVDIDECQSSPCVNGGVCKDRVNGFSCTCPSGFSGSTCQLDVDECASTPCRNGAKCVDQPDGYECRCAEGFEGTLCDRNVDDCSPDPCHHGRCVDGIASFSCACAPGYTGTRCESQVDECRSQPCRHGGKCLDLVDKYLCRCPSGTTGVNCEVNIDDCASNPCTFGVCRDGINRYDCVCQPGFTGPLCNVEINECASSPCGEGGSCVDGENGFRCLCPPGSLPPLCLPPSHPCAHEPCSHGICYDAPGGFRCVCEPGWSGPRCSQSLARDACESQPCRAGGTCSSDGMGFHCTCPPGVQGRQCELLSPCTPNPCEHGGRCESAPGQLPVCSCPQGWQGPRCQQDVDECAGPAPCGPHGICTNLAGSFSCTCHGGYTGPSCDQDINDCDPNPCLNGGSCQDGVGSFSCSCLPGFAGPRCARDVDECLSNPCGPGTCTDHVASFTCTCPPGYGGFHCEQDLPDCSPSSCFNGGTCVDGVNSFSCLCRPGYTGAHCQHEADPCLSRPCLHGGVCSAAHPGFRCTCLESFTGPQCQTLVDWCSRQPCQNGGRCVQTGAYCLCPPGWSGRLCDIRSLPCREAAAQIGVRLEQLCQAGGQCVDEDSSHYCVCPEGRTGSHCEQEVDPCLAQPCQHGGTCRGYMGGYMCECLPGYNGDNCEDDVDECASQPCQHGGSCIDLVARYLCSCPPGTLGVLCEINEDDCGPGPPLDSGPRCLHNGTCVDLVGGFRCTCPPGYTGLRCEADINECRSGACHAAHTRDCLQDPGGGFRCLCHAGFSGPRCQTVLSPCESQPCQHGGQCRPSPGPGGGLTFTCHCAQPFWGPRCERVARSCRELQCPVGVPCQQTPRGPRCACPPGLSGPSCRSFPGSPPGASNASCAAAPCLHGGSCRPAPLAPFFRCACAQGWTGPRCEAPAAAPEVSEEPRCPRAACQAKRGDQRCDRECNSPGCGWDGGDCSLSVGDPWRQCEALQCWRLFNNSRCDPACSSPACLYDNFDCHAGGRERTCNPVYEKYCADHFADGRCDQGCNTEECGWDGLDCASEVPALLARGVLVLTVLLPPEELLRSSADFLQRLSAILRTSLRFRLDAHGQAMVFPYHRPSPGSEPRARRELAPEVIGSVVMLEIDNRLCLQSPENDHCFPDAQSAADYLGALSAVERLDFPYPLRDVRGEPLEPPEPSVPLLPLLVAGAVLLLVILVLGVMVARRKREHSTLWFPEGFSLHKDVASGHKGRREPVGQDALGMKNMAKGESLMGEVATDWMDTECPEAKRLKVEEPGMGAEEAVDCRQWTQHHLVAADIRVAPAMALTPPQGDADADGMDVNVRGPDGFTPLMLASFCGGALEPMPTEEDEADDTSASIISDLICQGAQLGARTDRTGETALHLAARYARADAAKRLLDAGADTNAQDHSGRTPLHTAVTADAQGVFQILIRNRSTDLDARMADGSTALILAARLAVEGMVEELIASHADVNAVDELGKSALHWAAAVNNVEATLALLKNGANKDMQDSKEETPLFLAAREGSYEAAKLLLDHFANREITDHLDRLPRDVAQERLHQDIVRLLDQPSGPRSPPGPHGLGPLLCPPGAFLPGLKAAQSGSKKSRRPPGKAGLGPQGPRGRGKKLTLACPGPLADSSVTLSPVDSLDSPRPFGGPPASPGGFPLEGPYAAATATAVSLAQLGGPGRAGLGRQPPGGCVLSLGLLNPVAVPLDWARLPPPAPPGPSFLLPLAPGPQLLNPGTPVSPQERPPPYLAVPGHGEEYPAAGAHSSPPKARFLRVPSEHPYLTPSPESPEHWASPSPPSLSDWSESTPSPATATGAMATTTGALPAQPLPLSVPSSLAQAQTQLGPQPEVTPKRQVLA
Neurogenic locus notch homolog protein 2 (Homo sapiens), sequence (Q04721 whole entry, looked up, canonical isoform): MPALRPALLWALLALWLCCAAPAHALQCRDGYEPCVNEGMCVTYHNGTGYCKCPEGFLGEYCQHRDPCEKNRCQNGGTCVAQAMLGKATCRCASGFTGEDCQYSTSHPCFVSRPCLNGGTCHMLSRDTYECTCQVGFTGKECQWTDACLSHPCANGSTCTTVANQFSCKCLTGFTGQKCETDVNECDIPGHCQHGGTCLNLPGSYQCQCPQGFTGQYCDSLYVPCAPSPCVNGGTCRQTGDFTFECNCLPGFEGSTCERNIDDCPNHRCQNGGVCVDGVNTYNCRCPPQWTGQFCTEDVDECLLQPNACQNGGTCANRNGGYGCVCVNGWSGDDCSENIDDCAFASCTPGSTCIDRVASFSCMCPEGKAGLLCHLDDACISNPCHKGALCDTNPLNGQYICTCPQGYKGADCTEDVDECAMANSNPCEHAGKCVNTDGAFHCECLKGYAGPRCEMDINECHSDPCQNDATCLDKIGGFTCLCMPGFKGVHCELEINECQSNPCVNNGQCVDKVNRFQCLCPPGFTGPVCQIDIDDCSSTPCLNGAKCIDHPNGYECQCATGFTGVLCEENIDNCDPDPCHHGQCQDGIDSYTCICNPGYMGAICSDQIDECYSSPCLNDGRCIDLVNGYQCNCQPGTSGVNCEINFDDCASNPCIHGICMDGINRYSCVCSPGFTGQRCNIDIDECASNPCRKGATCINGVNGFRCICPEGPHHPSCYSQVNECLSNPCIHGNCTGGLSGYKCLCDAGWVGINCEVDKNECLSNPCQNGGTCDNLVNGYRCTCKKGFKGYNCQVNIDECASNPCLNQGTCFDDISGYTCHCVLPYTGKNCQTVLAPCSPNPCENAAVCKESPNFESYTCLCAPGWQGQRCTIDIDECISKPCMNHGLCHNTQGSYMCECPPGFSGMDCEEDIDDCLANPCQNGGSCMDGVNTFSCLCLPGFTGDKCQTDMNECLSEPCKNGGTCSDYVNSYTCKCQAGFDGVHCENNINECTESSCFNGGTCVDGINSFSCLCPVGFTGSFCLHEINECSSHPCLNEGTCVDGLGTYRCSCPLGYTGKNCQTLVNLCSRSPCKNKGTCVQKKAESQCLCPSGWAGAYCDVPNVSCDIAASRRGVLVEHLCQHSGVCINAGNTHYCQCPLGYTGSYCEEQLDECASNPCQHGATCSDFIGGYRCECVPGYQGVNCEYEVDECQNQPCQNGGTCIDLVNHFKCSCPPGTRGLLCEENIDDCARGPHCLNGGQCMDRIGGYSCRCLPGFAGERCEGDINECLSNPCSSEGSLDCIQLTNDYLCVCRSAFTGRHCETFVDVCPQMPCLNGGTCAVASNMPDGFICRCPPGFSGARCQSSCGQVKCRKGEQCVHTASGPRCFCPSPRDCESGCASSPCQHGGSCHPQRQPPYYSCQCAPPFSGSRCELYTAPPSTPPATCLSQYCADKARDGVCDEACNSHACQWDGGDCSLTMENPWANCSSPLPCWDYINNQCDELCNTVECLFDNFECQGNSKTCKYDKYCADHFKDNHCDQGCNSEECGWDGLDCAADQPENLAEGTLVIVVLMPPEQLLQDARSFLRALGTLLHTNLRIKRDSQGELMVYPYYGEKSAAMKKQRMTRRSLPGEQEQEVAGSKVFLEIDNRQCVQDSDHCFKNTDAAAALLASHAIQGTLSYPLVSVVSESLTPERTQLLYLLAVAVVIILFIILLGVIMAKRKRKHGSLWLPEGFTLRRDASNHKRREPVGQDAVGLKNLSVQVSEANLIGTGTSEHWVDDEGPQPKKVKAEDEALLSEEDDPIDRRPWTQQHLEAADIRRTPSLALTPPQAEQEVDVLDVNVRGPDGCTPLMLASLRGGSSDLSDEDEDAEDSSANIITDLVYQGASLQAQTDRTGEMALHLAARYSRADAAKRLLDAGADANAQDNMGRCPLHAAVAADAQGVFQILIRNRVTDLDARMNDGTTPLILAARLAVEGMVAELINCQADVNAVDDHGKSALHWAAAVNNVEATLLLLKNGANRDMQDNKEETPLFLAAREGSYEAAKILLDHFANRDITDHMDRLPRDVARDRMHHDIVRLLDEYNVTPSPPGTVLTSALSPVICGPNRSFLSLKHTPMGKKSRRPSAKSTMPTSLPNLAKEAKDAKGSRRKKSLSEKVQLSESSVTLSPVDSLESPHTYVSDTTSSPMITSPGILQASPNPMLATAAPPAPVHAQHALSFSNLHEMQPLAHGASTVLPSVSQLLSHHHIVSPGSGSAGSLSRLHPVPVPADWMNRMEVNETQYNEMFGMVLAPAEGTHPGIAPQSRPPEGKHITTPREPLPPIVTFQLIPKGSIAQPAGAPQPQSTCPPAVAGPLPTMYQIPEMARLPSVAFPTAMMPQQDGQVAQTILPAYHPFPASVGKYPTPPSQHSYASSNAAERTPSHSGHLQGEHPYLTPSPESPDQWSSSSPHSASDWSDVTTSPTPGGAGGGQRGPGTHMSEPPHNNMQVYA

Take `COC(=O)c1ccc(C23CC2(C(NP(=O)(c2ccccc2)c2ccccc2)c2ccccc2)C3)cc1` (stereo not given): the composite z-score in [1] is 0.741; in test [2] it was 0.275; in test [3], -0.0009; in test [4], 0.0592; in [5], 1.73; in test [6], 2.26. Further, the composite z-score was 1.17 in test [7]; 1.73 in [9]; 0.0596 in test [10]; 0.214 in [11]; 3.18 in [15]; 0.888 in test [17]. In addition, the composite z-score came out at 0.13 in test [18], 1.07 in [19] and 0.0632 in [20]. Besides, the z-score in test [8] is -4.52 (inactive); in [12], -2.72 (inactive); in test [13], -1.76 (inactive); in test [14] it was -0.789 (inactive); in [16] it was 0.259 (inactive).

Consider `CC(C)NC(=O)[C@@H]1c2ccccc2C(=O)N(Cc2ccccc2)[C@H]1c1ccc(CO)cc1`, for which the composite z-score is 0.726 in test [1]; 0.0445 in test [2]; 0.0411 in [3]; 0.365 in test [4]; -1.1 in [5]; 1.06 in test [6]. In addition, the composite z-score was 1.36 in [7]; -0.194 in [9]; -0.191 in test [10]; 0.347 in [11]; 2.36 in test [15]; 0.12 in [17]. Moreover, the composite z-score in test [18] was -0.905; in [19], -0.376; in test [20], 0.243. In addition, the z-score is -1.1 (inactive) in [8]; -0.726 (inactive) in [12]; -0.471 (inactive) in test [13]; -0.945 (inactive) in test [14]; -0.106 (inactive) in test [16].

On to `CN(C)CCCCNC(=O)[C@H]1C[C@H]2C(=O)N[C@@H](Cc3ccccc3)C(=O)N2[C@H]1c1ccc(O)cc1`, for which the composite z-score was -0.289 in [1]; 0.703 in [2]; -0.0805 in test [3]; 0.934 in test [4]; 1.37 in test [5]; 1.65 in test [6]. The composite z-score stood at 1.22 in [7]; 0.748 in test [9]; 0.107 in [10]; 1.54 in [11]; 0.248 in test [15]; 0.0274 in test [17]. The composite z-score was 1.66 in test [18], 1.11 in test [19] and 0.116 in [20]. Besides, the z-score is 1.85 (inactive) in test [8]; -0.368 (inactive) in [12]; 0.523 (inactive) in [13]; -1.4 (inactive) in test [14]; 1.12 (inactive) in test [16].

Regarding `CCOC(=O)C[C@H]1[C@H](OC(=O)c2ccccc2-c2ccccc2)[C@@H](NC(=O)c2ccc3ccccc3c2)c2cc(OCCCO)ccc2N1C(=O)c1ccc2ccccc2n1`, the composite z-score in test [1] is -0.279; in [2] it was 0.353; in [3], -0.08; in test [4], 0.443; in test [5] it was 0.135; in test [6], 0.0753. The composite z-score was 0.545 in test [7]; 0.484 in test [9]; -0.0373 in test [10]; 0.389 in [11]; 0.998 in test [15]; -0.102 in test [17]. For the same compound, the results for the composite z-score in test [18], in [19] and in test [20] were 0.526, 0.818 and -0.111, respectively. Besides, the z-score in test [8] was 0.122 (inactive); in [12], 0.47 (inactive); in test [13] it was 0.623 (inactive); in [14] it was 0.136 (inactive); in [16] it was -0.263 (inactive).

`NCCCCCNC(=O)[C@H]1C[C@H]2C(=O)NCC(=O)N2[C@H]1c1cccc(OCCO)c1`: the composite z-score in test [1] is 0.257; in test [2], 0.759; in [3], -0.0337; in [4], -0.0838; in test [5], 0.709; in [6], 1.17. Further, the composite z-score was 1.43 in test [7]; 0.95 in [9]; 0.165 in test [10]; 1.31 in test [11]; 2.34 in test [15]; -0.0766 in [17]. Moreover, the results for the composite z-score in test [18], in [19] and in test [20] were 1.33, 0.6 and 0.0311, respectively. In addition, the z-score in test [8] is 1.11 (inactive); in test [12], -0.155 (inactive); in test [13], -1.02 (inactive); in [14], -0.189 (inactive); in test [16] it was 0.946 (inactive).
